Unmarked numbers belong to inactive results. Calls of active or inactive are those of the source. The call rests on the fitted dose curve; in most records, active means well fitted curve in the direction sought with a large enough effect; inactive means no such curve, though single readings can be large or run the other way.

This is an account of results in PubChem BioAssay AID493165 (National Center for Advancing Translational Sciences (NCATS), 2011).

A short description of this assay: Retest of LOPAC molecules that induce DNA re-replication in SW480 adenocarcinoma cells. The note with it: Hoechst DNA content imaging, 48 h; series mostly up to 45.1 µM; activity, positive = re-replication: at the top concentration. From the text: NIH Molecular Libraries Probe Production Network [MLPCN] NIH Chemical Genomics Center [NCGC] MLPCN Grant: Fast Track K99 CA136555 Assay Provider: Melvin DePamphilis, NICHD, NIH Assay Overview Eukaryotic cells normally restrict genome duplication to once per cell division. When this process is aberrant, DNA re-replication occurs when cells reinitiate DNA replication before the first round of replication is complete. DNA re-replication induces the DNA damage response, arrests cell proliferation, and triggers apoptosis. The cell cycle components cyclin A, Cdt-1, Cdc6 and geminin are critical regulators of this process and their misregulation results in DNA re-replication in normal and cancer cells. To identify compounds that induce re-replication in normal cells, an image-based assay was used to measure DNA content of nuclei, as detected by the fluorescent DNA binding dye, Hoechst. Cell nuclei were imaged by a fluorescence scanning plate imager and compounds that induce DNA re-replication were identified by the increase of nuclei with elevated fluorescence intensity.
Assay Protocol Summary For screening, 250 cells in 5 uL/well were dispensed into black clear 1536-well plates (Aurora) using a solenoid-based dispenser. Following transfer of 23 nL compound or DMSO vehicle by a pin tool, the plates were incubated 48 hr at 37 C and 5% CO2. After addition of 1 uL/well Hoescht stain, the plates were incubated 40 min at 37 C, 5% CO2 and total intensity of fluorescent objects (nuclei) were enumerated by an Acumen Explorer Ex3 (TTP LabTech) fluorescence scanning plate imager (405 nm excitation, 500-530 nm emission). Keywords: NIH Roadmap, MLPCN, MLI, MLSMR, qHTS, NCGC, DNA replication, cancer
On to `C=C(C)[C@H]1Cc2c(ccc3c2O[C@@H]2COc4cc(OC)c(OC)cc4[C@@H]2C3=O)O1`, for which the Potency is 1070 nM (active).
On to `CC(C)NP(=O)(NC(C)C)OP(=O)(NC(C)C)NC(C)C`, for which the “activity, positive = re-replication” value is 1.4%.
For the molecule `COc1cc2c(c(OC)c1OC)-c1ccc(OC)c(=O)cc1[C@@H](NC(C)=O)CC2`, the Potency was 33.7 nM (active).
